Source: PubChem BioAssay
Dicer processing = human Dicer pre-microRNA cleavage inhibition; z-score at 25 µM; hit rate 6% among 47,000; AID 1347074; Q9UPY3; cat-ELCCA pre-miR-21 Dicer processing, chemiluminescence; active compounds read high; in the data active = z-score above about 3, passing the limit was not always enough;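 also: higher signal means more uncleaved substrate so more Dicer inhibition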
Target sequence (Q9UPY3 whole entry, looked up): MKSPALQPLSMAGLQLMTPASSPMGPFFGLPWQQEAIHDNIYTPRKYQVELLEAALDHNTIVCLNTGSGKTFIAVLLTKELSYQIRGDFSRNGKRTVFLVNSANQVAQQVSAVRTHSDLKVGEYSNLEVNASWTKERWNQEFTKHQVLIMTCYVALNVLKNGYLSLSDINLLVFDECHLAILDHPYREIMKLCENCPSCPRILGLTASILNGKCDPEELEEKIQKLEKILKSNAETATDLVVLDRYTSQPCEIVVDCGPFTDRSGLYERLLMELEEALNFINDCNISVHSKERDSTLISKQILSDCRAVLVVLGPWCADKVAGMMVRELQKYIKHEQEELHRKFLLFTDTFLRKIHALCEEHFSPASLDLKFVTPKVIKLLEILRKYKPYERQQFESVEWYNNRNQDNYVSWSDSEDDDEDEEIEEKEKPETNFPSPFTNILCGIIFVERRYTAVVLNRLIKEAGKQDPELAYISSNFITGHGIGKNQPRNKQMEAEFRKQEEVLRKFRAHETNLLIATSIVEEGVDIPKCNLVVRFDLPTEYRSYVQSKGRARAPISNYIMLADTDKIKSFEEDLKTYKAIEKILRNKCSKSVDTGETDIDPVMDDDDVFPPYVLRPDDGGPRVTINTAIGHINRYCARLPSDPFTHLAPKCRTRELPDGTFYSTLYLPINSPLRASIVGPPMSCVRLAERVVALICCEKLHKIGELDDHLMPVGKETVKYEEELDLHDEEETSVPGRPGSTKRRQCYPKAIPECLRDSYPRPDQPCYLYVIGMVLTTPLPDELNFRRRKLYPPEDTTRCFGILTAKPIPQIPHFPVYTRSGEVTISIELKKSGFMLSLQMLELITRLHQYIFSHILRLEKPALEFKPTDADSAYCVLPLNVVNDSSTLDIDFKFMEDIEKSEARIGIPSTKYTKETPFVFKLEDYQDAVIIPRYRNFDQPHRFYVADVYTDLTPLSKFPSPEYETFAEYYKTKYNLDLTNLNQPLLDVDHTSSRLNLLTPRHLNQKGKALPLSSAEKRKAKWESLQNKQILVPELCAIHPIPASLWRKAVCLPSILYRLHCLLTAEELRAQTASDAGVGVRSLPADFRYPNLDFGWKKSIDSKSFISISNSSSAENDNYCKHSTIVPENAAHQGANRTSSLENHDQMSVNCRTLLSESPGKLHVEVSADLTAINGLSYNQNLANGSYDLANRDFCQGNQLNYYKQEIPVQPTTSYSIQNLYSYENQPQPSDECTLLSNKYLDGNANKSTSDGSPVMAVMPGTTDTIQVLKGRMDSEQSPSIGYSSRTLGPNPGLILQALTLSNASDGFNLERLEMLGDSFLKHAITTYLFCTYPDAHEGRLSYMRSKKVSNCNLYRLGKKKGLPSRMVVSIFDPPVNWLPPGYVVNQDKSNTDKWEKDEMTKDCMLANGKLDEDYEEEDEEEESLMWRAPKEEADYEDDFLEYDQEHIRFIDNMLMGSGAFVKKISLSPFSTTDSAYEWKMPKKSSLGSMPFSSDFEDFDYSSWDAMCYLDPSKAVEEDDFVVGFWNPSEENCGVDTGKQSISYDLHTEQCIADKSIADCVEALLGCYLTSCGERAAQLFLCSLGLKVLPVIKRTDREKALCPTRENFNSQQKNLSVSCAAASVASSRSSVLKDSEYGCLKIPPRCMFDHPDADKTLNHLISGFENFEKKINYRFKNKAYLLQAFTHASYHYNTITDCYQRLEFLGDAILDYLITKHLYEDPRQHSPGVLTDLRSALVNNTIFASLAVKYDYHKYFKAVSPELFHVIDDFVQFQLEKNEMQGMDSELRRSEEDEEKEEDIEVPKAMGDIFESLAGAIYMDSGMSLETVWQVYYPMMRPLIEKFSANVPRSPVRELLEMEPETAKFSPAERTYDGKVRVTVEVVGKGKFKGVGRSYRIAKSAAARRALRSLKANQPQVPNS
Numbers stand for hits; i = inactive. This is one part of a sample in which hits are shown more often than they occur.

SMILES	Dicer processing
Cc1csc2nc(CN3CCOCC3)[nH]c(=O)c12	i
O=c1[nH]c2c(cnn2-c2ccccc2)c(=O)n1-c1ccc(Cl)c(Cl)c1	i
COc1ccc(COC(=O)C2=C(C)NC3=C(C(=O)CC(C)(C)C3)C2c2ccncc2)cc1 (stereo not given)	i
O=c1c(-c2ccc3c(c2)OCCO3)coc2cc(O)ccc12	i
CCOC(=O)CSc1nc(SCC(=O)OCC)c2c3c(sc2n1)CCC3	i
Cc1ccc(CN2C(=O)c3oc4ccc(F)cc4c(=O)c3C2c2ccc(O)cc2)cc1 (stereo not given)	i
O=C(CSc1nnc2nnc3cc(Cl)ccc3n12)N1CCOCC1	i
COc1ccc(C2Nc3c(C)cc(C)cc3-c3cc(C)nn32)c(OC)c1 (stereo not given)	3.6
CC(C)C[C@H](NC(=O)OCC1c2ccccc2-c2ccccc21)C(=O)O	4.6
O=c1cc(CSc2ccc(Cl)cc2)nc(N2CCN(Cc3ccc4c(c3)OCO4)CC2)[nH]1	i
CCOC(=O)CCCSc1nc(N)c2c3c(sc2n1)CCCC3	3.1
O=C(NCc1c(Cl)cc(C(F)(F)F)cc1Cl)c1ccc(C(F)(F)F)cc1	i
Cn1[nH]c(=O)cc1C(=O)N/N=C/c1ccccc1	3.1
O=S(=O)(Nc1ccc(OCc2ccccc2)cc1)c1ccc2ccccc2c1	i
O=C(O)c1cccnc1C(=O)N1CCc2c([nH]c3ccccc23)C1C(F)(F)F (stereo not given)	i
COC(=O)C1=CC=C(c2ccc(OC)cc2)SC1	i
CC1(C)CC(=O)C2=C(C1)OC1=C(C(=O)CC(C)(C)C1)C2c1ccc(Br)cc1	i
CCOc1nc(-c2ccc(Cl)cc2)ccc1-c1noc(C(C)C)n1	i
CCOC(=O)C(NC(=O)c1ccccc1)(OCC)C(F)(F)F (stereo not given)	i
CSc1nc(NC(=O)C(C)C)c(C#N)n1Cc1ccco1	i
OC1(c2ccc(Cl)cc2)CCN(Cc2cn[nH]c2-c2ccc(F)cc2)CC1	i
CCOC(=O)NC1=C(C#N)C=Nc2ccccc2N1	23
O=c1[nH][nH]c(=O)n1CCCc1cc2cccc3ccc4cccc1c4c32	3.66
Cc1cc(NC(=O)c2ccc3c(c2)OCO3)no1	i
S=C(Nc1ccccn1)Nc1ccc(Cl)cc1Cl	i
SMILES	Dicer processing
COc1ccc(CN2CCN(Cc3ccc4c(c3)OCO4)CC2)cc1	i
Cc1ccc2cccc(OS(=O)(=O)c3ccc(F)cc3F)c2n1	i
Cc1nn(-c2ccccc2)cc1/C=N/NC(=O)Cn1nc2n(c1=O)-c1ccccc1SC2	i
CCOc1cc(C2Nc3ccc4ccccc4c3C3=C2C(=O)CC(C)(C)C3)ccc1O (stereo not given)	i
Cn1c(NCc2ccco2)nc2c1c(=O)n(Cc1ccccc1)c(=O)n2C	i
Cc1cc(NC(=O)N(C)C)nn1-c1ccccc1	i
O=c1c(-c2ccccc2)coc2cc(OCc3ccc(F)cc3)ccc12	i
CCCCCOc1ccc(C2c3c(oc4ccccc4c3=O)C(=O)N2c2nnc(C)s2)cc1 (stereo not given)	i
O=C(CCc1ccc(O)cc1)NNC(=S)NCCc1ccccc1	i
Cc1cc(C)c2c(=O)[nH]c(SCC(=O)N3CCCCC3)nc2n1	5.78
CCCC(=O)NNc1ncc(C(=O)OCC)c(C(F)(F)F)n1	i
Cc1ccc(Br)cc1[N+](=O)[O-]	i
CC(C)(C)c1ccc(C(=O)N/N=C(/C(=O)O)c2ccccc2)cc1	i
O=C1c2ccccc2C(=O)N1CNC(Cc1ccccc1)c1ccccc1 (stereo not given)	i
Cn1c(=O)c2c(nc(NCCc3ccccc3)n2Cc2ccccc2F)n(C)c1=O	i
Clc1cccc(Nc2nc3ccccc3s2)c1	i
Cc1oc2ccc(NS(=O)(=O)c3ccccc3)cc2c1C(=O)O	3.4
COc1cccc(OCC(F)(F)F)c1C#N	i
C=CCOc1cccc(C2c3c(oc4ccccc4c3=O)C(=O)N2c2ccccn2)c1 (stereo not given)	i
Oc1ccccc1C1=NN2C(C1)c1cc(Cl)ccc1OC2c1ccncc1 (stereo not given)	i
CCCN1C(=O)C(O)(CC(=O)c2ccc3c(c2)OCO3)c2cc(Br)ccc21 (stereo not given)	i
O=C(NNC(=S)NC(=O)C1CC1)c1cccc([N+](=O)[O-])c1	i
Cc1ccc2c(c1)CCCN2S(=O)(=O)c1c(C)c(C)c(C)c(C)c1C	i
CCCCc1c(O)nc(SCCN(CC)CC)n(-c2ccccc2)c1=O	3.3
O=c1cc(-c2ccccc2)oc2ccc(-c3nn[nH]n3)cc12	i
SMILES	Dicer processing
O=C(c1cnc2cc(-c3ccccc3)nn2c1)c1cc(Cl)ccc1O	i
CCOc1ccc(C2c3c(oc4ccccc4c3=O)C(=O)N2c2ccccn2)cc1 (stereo not given)	i
Cc1[nH]nc(-c2ccc(O)c(C)c2O)c1Oc1ccccc1	3.1
Cc1ccc(N2C(=O)C3ON(c4ccccc4)C(c4ccccc4O)C3C2=O)cc1 (stereo not given)	i
Cc1ccc(-c2nc(NC(=O)CSc3nnc4ccccn34)ns2)cc1	i
O=C(Nc1ccc(F)cc1F)c1cccnc1Sc1cccs1	i
CCC1(c2ccccc2)OC(c2ccc([N+](=O)[O-])cc2)Nc2ccccc21 (stereo not given)	i
COCCOC(=O)C1=C(C)Nc2nc3ccccc3n2C1c1ccc(Cl)cc1 (stereo not given)	i
CC1=C(C(=O)OCC2CCCO2)C(c2ccccn2)C2=C(CC(C)(C)CC2=O)N1 (stereo not given)	i
Cc1csc2c(=O)n(CCSc3ccc(Cl)cc3)c(=O)[nH]c12	3.1
CCOC(=O)N1CCC(NC(=O)c2nccnc2C(=O)Nc2ccc(C)cc2)CC1	i
